# Assay outcomes (PubChem BioAssay)
# GRIN3A LBD mod: binders of NR3A ligand-binding domain, primary screen, biophysical, differential scanning fluorimetry, uHTS; Glutamate receptor ionotropic, NMDA 3A (GRIN3A) ligand-binding domain; NR3A LBD differential scanning fluorimetry, Tm shift; 0% = protein alone, 100% = glycine-bound protein; Tm shift relative to glycine control, % at 25 µM; 2.5% of 340,000 active; AID 1259313, 2017;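 active means melting temperature shift of at least 10% of the positive control shift, at one fixed dose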
# Myeloid diff 2: induction of myeloid progenitor differentiation, primary screen, cell-based, flow cytometry, MLPCN library | ER-HoxA9 myeloid progenitors, lysozyme-GFP differentiation | calls only at 10 µM | 1% of 360,000 active | AID 624256, 2012;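 active means normalized GFP-positive differentiation at or above the plate's own cutoff, the solvent-only control mean plus 3 SD; inconclusive means no clear call, values can overlap the other calls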;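 further: cells exposed to compound for four days before flow analysis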
# rCAG RNA binder: binders of r(CAG) RNA repeats, primary screen, biochemical, fluorescence; 1.3% of 370,000 active; inhibition, % at 3 µM; r(CAG) RNA repeat, TO-PRO-1 dye displacement fluorescence;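 active means inhibition above the plate cutoff, the mean of all test compounds on that plate plus 3 SD, cut at about 35% in these data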;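 further: 0% = DMSO alone and 100% = 100 µM mitoxantrone as full dye displacement; higher means more dye released from RNA so lower well fluorescence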
# MPTP inh: mitochondrial permeability transition pore inhibitors, primary screen, biochemical, isolated mouse mitochondria, absorbance | Ca2+ swelling absorbance, 30 min | inhibition, % at 10 µM | 1.4% of 360,000 active | AID 602449, 2012;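 active means inhibition of 50% or more, scaled per plate between neutral and stimulator controls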;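 further: 0% = DMSO wells given calcium and 100% = 1 mM EGTA wells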
# FAS-TE inh: FAS thioesterase domain inhibitors, primary screen, biochemical, fluorescence intensity, uHTS; recombinant FAS-TE, OMFH fluorogenic substrate, fluorescence endpoint; inhibition, % at 15 µM; 0.67% of 360,000 active;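 active means compounds whose normalised, plate-corrected inhibition of enzyme fluorescence in the single-dose primary screen is 50% or more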;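 further: 0% = DMSO with enzyme and 100% = substrate without enzyme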
# Target sequence (P49327 whole entry, looked up, the tested form may be a part): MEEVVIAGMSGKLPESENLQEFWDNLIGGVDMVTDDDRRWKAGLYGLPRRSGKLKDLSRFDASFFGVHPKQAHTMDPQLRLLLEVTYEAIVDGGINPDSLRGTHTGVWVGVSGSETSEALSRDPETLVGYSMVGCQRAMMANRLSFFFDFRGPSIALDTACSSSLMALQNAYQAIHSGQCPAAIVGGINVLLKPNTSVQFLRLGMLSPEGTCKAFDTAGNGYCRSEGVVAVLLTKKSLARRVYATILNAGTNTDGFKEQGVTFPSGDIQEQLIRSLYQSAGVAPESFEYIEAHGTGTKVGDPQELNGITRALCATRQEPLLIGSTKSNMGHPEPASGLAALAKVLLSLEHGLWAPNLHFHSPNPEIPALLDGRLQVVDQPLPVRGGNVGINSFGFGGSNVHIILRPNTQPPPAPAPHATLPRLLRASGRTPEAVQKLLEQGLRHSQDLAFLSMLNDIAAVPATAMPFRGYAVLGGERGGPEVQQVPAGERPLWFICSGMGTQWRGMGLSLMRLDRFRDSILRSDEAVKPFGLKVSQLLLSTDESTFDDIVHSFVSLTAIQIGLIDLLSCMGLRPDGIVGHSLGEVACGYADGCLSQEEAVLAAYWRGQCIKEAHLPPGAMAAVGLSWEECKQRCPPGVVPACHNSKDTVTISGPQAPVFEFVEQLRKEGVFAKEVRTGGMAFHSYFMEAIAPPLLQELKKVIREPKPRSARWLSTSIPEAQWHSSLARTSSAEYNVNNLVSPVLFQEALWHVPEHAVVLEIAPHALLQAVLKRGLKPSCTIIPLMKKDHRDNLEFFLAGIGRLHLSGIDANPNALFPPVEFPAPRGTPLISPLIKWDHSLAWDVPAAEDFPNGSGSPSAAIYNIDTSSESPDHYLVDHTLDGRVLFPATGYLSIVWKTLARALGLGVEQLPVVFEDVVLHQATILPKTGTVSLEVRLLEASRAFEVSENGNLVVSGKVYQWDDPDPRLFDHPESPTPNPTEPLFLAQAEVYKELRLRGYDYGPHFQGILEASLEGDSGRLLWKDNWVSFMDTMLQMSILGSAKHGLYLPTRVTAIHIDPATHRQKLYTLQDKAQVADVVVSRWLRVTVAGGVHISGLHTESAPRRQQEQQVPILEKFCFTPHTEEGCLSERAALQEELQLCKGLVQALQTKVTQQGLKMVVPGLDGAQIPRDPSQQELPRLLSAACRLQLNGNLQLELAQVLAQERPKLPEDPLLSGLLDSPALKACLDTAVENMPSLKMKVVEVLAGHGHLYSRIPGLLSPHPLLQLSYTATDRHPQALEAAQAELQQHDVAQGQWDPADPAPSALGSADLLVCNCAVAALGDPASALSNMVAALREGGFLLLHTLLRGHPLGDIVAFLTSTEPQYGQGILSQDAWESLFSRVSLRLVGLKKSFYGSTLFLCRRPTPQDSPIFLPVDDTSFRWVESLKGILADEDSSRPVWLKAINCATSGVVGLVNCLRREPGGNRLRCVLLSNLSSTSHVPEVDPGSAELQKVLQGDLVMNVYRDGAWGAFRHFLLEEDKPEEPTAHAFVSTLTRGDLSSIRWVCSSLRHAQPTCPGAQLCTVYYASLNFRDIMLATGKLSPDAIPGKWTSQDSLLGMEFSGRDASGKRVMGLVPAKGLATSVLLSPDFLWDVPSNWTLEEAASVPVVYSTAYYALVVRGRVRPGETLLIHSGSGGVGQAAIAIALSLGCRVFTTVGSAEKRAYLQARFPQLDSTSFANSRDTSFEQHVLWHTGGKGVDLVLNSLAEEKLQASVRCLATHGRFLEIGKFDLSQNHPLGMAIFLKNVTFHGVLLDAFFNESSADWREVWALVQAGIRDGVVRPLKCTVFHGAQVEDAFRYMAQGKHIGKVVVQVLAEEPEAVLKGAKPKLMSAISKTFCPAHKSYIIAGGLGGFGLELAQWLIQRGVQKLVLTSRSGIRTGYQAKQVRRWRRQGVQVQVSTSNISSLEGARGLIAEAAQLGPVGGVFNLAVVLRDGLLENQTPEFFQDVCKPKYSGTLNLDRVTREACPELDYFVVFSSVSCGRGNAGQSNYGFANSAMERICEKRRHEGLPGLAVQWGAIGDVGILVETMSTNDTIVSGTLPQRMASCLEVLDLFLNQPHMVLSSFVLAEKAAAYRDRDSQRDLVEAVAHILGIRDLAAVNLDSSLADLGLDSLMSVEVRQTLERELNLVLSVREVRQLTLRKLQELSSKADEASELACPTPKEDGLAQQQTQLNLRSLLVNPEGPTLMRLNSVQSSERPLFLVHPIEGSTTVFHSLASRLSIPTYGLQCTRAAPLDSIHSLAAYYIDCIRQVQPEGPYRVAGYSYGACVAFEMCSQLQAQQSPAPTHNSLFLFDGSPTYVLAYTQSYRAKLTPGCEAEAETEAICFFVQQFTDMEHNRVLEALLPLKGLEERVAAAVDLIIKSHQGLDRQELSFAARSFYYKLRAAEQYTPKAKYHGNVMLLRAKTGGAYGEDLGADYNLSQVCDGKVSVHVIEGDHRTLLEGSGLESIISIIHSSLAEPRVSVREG
# Rh123 counter: fluorescence retest of MPTP screen hits in isolated mitochondria, single concentration; shares compounds with MPTP inh; membrane potential, Rhodamine 123 fluorescence; inhibition, % at 10 µM; 78% of 5,000 active; AID 624504, 2012; in the data active means inhibition above about 22%;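 further: 0% = DMSO vehicle and 100% = positive control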
# MPTP abs DR: mitochondrial permeability transition pore inhibitors, dose response, biochemical, absorbance, uHTS hits; shares compounds with MPTP inh; isolated mitochondria swelling; IC50, µM; AID 651561, 2012; 58% of 780 active; in the data active means IC50 below about 20 µM
# MPTP cs DR: fluorescent counter-screen in isolated mitochondria, dose response, counter-screen for MPTP inhibitor project, biochemical, fluorescence, uHTS hits | shares compounds with MPTP inh | isolated mitochondria counterscreen, fluorescence read-out | IC50, µM | 49% of 780 active | AID 651564, 2012; in the data active means IC50 below about 80 µM
# * = called active by the depositor; i = inactive; u = inconclusive; x = no result given; ! = not active in a repeat. Shown are actives, neighbours in structure and some others; about 5.7% of the full set was active somewhere.
SMILES,GRIN3A LBD mod,Myeloid diff 2,rCAG RNA binder,MPTP inh,FAS-TE inh,Rh123 counter,others
CCN(CC)S(=O)(=O)c1ccc2oc(SCC3CN=C(c4ccc(OC)cc4)S3)nc2c1 (centres undefined),1,i,5,56*,16,10,MPTP abs DR=17*;MPTP cs DR=12*
Cc1ccc(CN2CCN(CC(=O)NCCCN3CCN(c4ccc(F)cc4)CC3)C2=O)cc1,2,i,-5,56*,-5,12,MPTP abs DR=14*;MPTP cs DR=18*
Cc1cc(SCC(=O)N/N=C/c2ccc(O)cc2O)nc2ccccc12,26*,i,15,68*,14,71*,
O=c1oc2ccccc2c(Nc2ccc3ccccc3c2)c1[N+](=O)[O-],2,i,x,62*,12,78*,
COCCCNCCOc1ccc(C(C)(C)c2ccccc2)cc1,-2,i,0,97*,-10,-7,MPTP abs DR=5.7*;MPTP cs DR=>80
O=C1CCN(S(=O)(=O)c2ccccc2)CCN1CCOCc1ccccc1,1,i,-1,-2,-6,x,
O=C(N=C1N(Cc2ccccc2)C[C@]2(C=C3CCCCC3n3c(=O)n(-c4ccccc4)c(=O)n32)N1C(=O)OCc1ccccc1)c1ccccc1 (some centres undefined),x,x,12,x,x,x,
CC(C)Oc1ccc(S(=O)(=O)N2CCCCC2)cc1NC(=O)CN1C(=O)NC(C)(c2ccccc2)C1=O (centres undefined),-22,i,1,0,10,x,
COc1ccccc1Nc1nc(-c2ccccc2O)nc2ccccc12,4,i,6,1,26,x,
Cc1ccc(S(=O)(=O)NC(=O)c2cc(C)n(-c3ccccc3)c2C)cc1,0,x,13,3,-9,x,
CCc1ccc(/C=N/NC(=O)c2cc(-c3cccc([N+](=O)[O-])c3)n[nH]2)cc1,10,i,8,24,4,x,
CC(C)(C#CCN1CCCCC1)OCCOC(c1ccccc1)c1ccccc1,2,i,-8,77*,23,12,MPTP abs DR=20*;MPTP cs DR=20*
CCCC(=O)N1CCC1(C)C(=O)Nc1ccc2scnc2c1 (centres undefined),x,i,x,-1,-8,x,
Cc1ccc(C(NC(=O)NC(C)c2ccccc2)C(Cl)(Cl)Cl)cc1F (centres undefined),-8,i,5,76*,16,83*,
Cc1cc(F)ccc1NC(=O)c1ccc(NS(=O)(=O)c2cccs2)cc1,x,i,8,-2,-8,x,
COc1ccc(-c2cc(C(=O)NN=Cc3ccc(-c4ccccc4)cc3)[nH]n2)cc1,x,x,9,x,x,x,
CCC[C@H](CN[C@@H](CNC)[C@H](C)O)NCCc1ccc(OC)cc1,3,i,0,0,-6,x,
COc1ccc(NC(=O)c2ccc3c(c2)OCCO3)cc1OC,0,i,2,-1,-3,x,
CCOC(=O)C1(Cc2cccc(OC)c2)CCN(C/C=C/c2ccc(OC)cc2)CC1,-2,i,-8,80*,4,79*,
COC(=O)c1ccc(/C(O)=C(\C#N)c2nc3ccccc3s2)cc1,-6,i,11,74*,-1,53*,
CC(C)Cn1c(/C=C/c2ccccc2)nc2ccccc21,-2,i,-1,2,20,x,
CC(NC(=O)Nc1ccc(Cl)c(Cl)c1)C(c1ccccc1)N1CCOCC1 (centres undefined),1,i,-1,89*,33,95*,
Cc1cc(Nc2cccc(F)c2)nc(-c2ccccc2O)n1,30*,i,31,59*,37,51*,
CC(C)C(=O)NC(c1ccc([N+](=O)[O-])cc1)c1c(O)ccc2ccccc12 (centres undefined),-1,i,5,87*,17,77*,
Cc1ccccc1C(=O)NNC(=S)NC(=O)c1ccc(Cl)cc1Cl,-13,x,13,76*,-4,5,
SMILES,GRIN3A LBD mod,Myeloid diff 2,rCAG RNA binder,MPTP inh,FAS-TE inh,Rh123 counter,others
O/N=C1\CCC\C1=C/c1ccco1,-1,i,4,0,-10,x,
O=C(Nc1ccc(Cl)cc1)Nc1ccccc1Sc1ncc([N+](=O)[O-])s1,13*,u,13,86*,-16,73*,
Cc1ccc2nc(-c3ccc(NS(=O)(=O)c4ccc(F)c(F)c4)cc3)sc2c1,36*,i,75*,60*,32,71*,
CC(C)(C)[C@H]1COC(=O)[C@@H](Cc2ccc(F)cc2)CC/C=C/C[C@@H](CC(=O)N[C@H](CO)Cc2ccccc2)C(=O)N1,-1,i,-1,0,-1,x,
O=C(C=Cc1ccccc1)c1cc(Br)ccc1O,9,i,1,-2,14,x,
COc1ccc(/C=C(\CC(=O)O)c2nc3ccccc3s2)cc1O,5,i,15,0,-4,x,
COc1cccc(-c2csc(N3CCN(CC(=O)NNC(=O)c4ccc(Br)cc4)CC3)n2)c1,3,i,5,0,2,x,
O=c1c2ccccc2[nH]n1[C@@H](Cc1ccccc1)Cn1cc(-c2ccc(-c3ccccc3)cc2)nn1,x,x,19,x,x,x,
Cc1cccc(NC(=O)Nc2ccc(Oc3c(F)c(F)c(F)c(F)c3F)cc2)c1,x,i,-1,88*,-1,60*,
CCOc1ccccc1NC(=O)CSc1nc(=O)n(CCN2CCOCC2)c2c1CCCC2,0,i,-9,0,-2,x,
O=C(CC12CC3CC(CC(C3)C1)C2)NCCN1CCOCC1,3,i,-1,-1,-7,x,
CC1=NN(c2ccccc2)C(=O)/C1=C/c1ccc(Cl)cc1,3,i,25,98*,2,84*,
Cc1cc(NS(=O)(=O)c2ccc(Nc3nc(-c4sc(N)nc4C)cs3)cc2)no1,-2,i,x,-1,14,x,
Cn1c(=O)c2c(ncn2CC(=O)OCC(=O)c2ccc(Br)cc2)n(C)c1=O,x,i,25,1,4,x,
CCOC(=O)c1sc(NC(=O)Nc2ccc(Cl)cc2)cc1C,27*,i,25,116*,18,47*,
CCc1ccc(-c2nnn(CC(=O)N(C3CCCC3)C3CCS(=O)(=O)C3)n2)cc1 (centres undefined),-1,i,2,-1,0,x,
COc1ccc(-c2cn3c(C)c(C(=O)Nc4cccc(NC(C)=O)c4)sc3n2)cc1,13*,i,5,80*,-4,23*,
COc1ccc(N/C=C/C(=O)c2ccc(OC)c(OC)c2)cc1,-4,i,2,2,3,x,
C=CCC(O)(CC=C)CNC(=O)c1ccc(OC)c(OC2CCN(C(C)=O)CC2)c1,1,i,-4,0,-6,x,
